Common to all, as to experiment: DAPPL (digital affinity profiling via proximity ligation, sequencing); 10 mM Tris-HCl pH 7.5, 50 mM NaCl, 1 mM DTT, 4% glycerol, room temperature, 30 min; GST-TFs on glutathione beads, 16-mer random dsDNA library, 0.1% formaldehyde crosslink after washing; high values mean tight binding
The target in one experiment is T1, FEV (Homo sapiens, UniProt Q99581 1-238).
T1 sequence: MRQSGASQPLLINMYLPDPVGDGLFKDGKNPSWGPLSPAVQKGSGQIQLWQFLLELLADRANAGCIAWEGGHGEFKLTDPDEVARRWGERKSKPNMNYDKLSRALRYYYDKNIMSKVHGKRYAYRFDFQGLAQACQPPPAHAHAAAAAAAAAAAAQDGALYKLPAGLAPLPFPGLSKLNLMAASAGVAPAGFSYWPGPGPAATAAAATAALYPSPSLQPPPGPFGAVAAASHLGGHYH
The following applies: protein: recombinant; tags: N-terminal GST; dsDNA, one strand shown. In short, it runs like this:
(§1)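 Binding signal is each hexamer's read frequency for a factor divided by its frequency in the tag-only sample. The factors were GST-fused human transcription factors from yeast, captured on glutathione beads, DNA-barcoded and pooled with that sample. Pools were incubated with 200 nmole of a random double-stranded 16-mer DNA library in Tris/NaCl/DTT/glycerol buffer at room temperature for 30 min, then washed, crosslinked with 0.1% formaldehyde, proximity-ligated with BsaI/T4 ligase (1 h, 37 °C), PCR-amplified and sequenced on an Illumina NextSeq500.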

The target of another experiment is ETV5 (Homo sapiens, UniProt P41161 1-510). Particulars: protein: recombinant; tags: N-terminal GST; dsDNA, one strand shown. In short, it runs like this: as §1
Chain of ETV5 (P41161 whole entry): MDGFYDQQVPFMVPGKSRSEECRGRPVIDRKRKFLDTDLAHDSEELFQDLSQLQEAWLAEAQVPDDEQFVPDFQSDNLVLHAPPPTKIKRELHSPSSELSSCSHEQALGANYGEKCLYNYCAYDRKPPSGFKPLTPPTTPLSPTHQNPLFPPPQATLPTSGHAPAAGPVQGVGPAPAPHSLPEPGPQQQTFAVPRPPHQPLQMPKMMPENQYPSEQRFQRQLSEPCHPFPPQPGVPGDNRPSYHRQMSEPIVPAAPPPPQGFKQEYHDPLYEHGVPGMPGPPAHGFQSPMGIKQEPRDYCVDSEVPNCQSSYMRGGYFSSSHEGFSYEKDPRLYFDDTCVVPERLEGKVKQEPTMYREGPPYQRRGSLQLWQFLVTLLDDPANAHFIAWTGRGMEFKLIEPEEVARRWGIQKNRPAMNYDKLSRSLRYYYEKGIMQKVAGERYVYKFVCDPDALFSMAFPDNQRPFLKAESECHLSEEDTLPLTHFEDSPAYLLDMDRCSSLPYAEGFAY
The target in the next experiment is HSF1 (Homo sapiens, UniProt Q00613 1-529). Particulars: protein: recombinant; tags: N-terminal GST; chain copies: 3; dsDNA, one strand shown. In short, it runs like this: as §1
Chain of HSF1 (Q00613 whole entry): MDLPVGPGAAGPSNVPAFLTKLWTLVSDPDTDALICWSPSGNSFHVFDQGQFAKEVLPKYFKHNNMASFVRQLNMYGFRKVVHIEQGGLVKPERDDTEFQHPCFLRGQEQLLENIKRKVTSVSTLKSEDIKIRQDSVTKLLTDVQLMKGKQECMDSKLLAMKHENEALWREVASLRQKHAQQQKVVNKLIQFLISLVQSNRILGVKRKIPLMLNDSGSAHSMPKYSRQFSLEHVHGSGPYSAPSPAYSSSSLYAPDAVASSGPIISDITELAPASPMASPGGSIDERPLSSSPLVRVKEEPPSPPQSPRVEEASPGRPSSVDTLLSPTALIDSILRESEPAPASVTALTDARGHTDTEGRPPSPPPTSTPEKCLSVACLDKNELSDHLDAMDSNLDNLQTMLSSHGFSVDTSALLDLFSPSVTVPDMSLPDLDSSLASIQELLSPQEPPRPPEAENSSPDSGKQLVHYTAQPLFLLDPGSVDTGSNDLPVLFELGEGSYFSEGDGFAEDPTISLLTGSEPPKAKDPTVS
Another experiment deals with T2, SPIC (Homo sapiens, UniProt Q8N5J4 1-248).
T2 sequence: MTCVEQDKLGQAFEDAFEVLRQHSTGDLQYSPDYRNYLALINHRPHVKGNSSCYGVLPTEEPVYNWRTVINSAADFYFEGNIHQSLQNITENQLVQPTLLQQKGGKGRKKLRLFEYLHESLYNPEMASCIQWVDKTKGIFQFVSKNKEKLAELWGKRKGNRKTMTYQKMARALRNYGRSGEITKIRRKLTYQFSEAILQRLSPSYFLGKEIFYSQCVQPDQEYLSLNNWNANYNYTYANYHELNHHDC
The following applies: protein: recombinant; tags: N-terminal GST; dsDNA, one strand shown. In short, it runs like this:
as §1

For a further experiment, the target named is ELF4 (Homo sapiens, UniProt Q99607 1-663). Particulars: protein: recombinant; tags: N-terminal GST; dsDNA, one strand shown. A digest of the protocol: as §1
Chain of ELF4 (Q99607 whole entry): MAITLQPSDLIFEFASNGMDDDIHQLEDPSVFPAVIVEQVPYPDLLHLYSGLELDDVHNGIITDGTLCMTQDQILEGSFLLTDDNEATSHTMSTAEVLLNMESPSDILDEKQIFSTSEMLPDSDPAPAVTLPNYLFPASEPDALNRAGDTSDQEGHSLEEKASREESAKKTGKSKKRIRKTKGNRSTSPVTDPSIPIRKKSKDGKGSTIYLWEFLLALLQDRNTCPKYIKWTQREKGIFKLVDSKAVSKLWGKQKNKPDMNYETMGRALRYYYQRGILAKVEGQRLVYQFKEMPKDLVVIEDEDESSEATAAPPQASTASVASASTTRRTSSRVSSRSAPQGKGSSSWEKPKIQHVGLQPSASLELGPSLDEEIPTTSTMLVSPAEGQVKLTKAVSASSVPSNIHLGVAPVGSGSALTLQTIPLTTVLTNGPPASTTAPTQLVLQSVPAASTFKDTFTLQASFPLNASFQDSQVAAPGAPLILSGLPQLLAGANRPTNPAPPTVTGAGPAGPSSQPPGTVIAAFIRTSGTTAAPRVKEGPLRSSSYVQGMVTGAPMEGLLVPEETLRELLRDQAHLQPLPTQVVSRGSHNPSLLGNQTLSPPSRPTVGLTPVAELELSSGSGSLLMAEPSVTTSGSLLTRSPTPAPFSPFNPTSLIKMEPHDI
A further experiment addresses T3, ELK4 (Homo sapiens, UniProt P28324-2 1-405).
T3 sequence: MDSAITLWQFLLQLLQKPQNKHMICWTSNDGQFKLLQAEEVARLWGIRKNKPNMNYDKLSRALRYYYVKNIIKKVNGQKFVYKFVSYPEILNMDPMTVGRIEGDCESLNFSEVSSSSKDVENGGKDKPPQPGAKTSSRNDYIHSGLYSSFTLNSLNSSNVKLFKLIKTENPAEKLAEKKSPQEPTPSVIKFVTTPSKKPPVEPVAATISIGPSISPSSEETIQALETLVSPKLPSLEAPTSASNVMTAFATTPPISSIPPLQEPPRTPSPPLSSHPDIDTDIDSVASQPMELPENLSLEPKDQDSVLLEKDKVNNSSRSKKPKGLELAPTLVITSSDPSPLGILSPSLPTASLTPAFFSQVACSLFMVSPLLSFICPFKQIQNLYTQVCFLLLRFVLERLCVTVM
Particulars: protein: recombinant; tags: N-terminal GST; dsDNA, one strand shown. A digest of the protocol: as §1

A further experiment addresses T4, ETV2 (Homo sapiens, UniProt O00321 1-342).
T4 sequence: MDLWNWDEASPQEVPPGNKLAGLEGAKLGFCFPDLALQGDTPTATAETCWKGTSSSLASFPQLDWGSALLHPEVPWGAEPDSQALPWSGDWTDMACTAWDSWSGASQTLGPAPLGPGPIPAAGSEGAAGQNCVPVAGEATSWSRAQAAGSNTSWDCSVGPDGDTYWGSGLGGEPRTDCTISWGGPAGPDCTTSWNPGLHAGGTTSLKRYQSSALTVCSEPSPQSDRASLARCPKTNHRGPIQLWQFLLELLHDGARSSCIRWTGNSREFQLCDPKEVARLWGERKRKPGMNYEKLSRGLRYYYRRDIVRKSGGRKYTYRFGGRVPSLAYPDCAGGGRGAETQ
Particulars: protein: recombinant; tags: N-terminal GST; dsDNA, one strand shown. A digest of the protocol:
as §1

In another experiment the target is T5, ELF3 (Homo sapiens, UniProt P78545 1-371).
T5 sequence: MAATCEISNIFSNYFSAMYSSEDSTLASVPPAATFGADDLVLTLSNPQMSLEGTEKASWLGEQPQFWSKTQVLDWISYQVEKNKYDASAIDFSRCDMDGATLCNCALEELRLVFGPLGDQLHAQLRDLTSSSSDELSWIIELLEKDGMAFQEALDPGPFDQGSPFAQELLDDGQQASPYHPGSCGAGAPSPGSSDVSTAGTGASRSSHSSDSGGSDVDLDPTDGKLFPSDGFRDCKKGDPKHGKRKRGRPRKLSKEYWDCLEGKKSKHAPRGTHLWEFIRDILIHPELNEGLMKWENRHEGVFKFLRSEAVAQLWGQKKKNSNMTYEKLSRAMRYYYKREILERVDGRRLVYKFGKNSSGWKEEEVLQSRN
Particulars: protein: recombinant; tags: N-terminal GST; dsDNA, one strand shown. In short, it runs like this: as §1

In another experiment the target is CRX (Homo sapiens, UniProt O43186 1-299). The following applies: protein: recombinant; tags: N-terminal GST; dsDNA, one strand shown. A digest of the protocol:
as §1

The next experiment concerns the target ETV1 (Homo sapiens, UniProt P50549 1-477). Particulars: protein: recombinant; tags: N-terminal GST; dsDNA, one strand shown. A digest of the protocol: as §1
A further experiment deals with T6, ERF (Homo sapiens, UniProt P50548 1-548).
T6 sequence: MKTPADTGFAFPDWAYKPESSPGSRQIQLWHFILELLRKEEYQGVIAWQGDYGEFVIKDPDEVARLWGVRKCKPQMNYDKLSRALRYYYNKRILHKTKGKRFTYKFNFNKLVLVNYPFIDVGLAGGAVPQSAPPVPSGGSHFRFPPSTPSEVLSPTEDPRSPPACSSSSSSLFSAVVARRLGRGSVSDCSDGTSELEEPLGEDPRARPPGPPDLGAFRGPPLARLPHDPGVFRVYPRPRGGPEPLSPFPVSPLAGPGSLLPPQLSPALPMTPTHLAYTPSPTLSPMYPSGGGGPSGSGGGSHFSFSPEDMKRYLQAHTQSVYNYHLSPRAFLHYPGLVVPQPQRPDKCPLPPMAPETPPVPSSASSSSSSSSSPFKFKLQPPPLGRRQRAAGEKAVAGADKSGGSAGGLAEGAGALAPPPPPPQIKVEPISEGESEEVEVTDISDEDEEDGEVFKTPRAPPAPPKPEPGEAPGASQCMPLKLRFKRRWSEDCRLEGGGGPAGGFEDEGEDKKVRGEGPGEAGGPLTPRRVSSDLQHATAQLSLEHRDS
The following applies: protein: recombinant; tags: N-terminal GST; dsDNA, one strand shown. In short, it runs like this:
as §1

The next experiment has as its target T7, ETV3L (Homo sapiens, UniProt Q6ZN32 1-361).
T7 sequence: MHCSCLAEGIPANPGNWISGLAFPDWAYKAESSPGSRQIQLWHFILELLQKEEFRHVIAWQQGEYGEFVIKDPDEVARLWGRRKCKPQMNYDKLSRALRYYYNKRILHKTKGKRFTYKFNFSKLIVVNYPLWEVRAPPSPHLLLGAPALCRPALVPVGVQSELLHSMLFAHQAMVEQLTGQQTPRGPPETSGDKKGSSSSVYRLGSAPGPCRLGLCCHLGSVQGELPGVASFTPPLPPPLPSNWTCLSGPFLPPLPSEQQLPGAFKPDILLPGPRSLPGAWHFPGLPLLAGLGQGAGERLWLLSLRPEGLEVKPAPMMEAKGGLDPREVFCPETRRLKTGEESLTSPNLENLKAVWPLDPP
Particulars: protein: recombinant; tags: N-terminal GST; dsDNA, one strand shown. In short, it runs like this: as §1

Another experiment deals with T8, ETS2 (Homo sapiens, UniProt P15036 1-469).
T8 sequence: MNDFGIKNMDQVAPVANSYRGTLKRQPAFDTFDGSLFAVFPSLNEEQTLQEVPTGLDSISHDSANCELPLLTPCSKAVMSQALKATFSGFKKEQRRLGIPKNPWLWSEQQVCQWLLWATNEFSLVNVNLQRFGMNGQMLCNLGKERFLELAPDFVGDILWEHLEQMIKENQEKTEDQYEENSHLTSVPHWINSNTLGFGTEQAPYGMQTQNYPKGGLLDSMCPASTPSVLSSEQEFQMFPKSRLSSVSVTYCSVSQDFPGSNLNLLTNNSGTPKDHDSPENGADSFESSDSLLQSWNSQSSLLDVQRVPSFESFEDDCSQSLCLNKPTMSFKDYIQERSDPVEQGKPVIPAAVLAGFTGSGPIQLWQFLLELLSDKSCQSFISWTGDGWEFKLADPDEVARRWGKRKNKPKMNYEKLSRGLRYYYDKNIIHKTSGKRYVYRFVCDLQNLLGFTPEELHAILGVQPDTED
Particulars: protein: recombinant; tags: N-terminal GST; dsDNA, one strand shown. In short, it runs like this: as §1

The next experiment has as its target T9, SPDEF (Homo sapiens, UniProt O95238 1-335).
T9 sequence: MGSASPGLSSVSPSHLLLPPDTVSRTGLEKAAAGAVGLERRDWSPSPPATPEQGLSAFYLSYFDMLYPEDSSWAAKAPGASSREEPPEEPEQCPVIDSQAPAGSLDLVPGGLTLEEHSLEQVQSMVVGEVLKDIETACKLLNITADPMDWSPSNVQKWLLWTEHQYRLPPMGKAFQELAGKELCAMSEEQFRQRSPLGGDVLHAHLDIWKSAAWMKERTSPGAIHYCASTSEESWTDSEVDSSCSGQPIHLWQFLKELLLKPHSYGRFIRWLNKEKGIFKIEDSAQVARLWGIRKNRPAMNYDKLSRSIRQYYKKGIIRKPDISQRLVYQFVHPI
Particulars: protein: recombinant; tags: N-terminal GST; dsDNA, one strand shown. A digest of the protocol: as §1

A further experiment concerns the target T10, ETV7 (Homo sapiens, UniProt Q9Y603 1-341).
T10 sequence: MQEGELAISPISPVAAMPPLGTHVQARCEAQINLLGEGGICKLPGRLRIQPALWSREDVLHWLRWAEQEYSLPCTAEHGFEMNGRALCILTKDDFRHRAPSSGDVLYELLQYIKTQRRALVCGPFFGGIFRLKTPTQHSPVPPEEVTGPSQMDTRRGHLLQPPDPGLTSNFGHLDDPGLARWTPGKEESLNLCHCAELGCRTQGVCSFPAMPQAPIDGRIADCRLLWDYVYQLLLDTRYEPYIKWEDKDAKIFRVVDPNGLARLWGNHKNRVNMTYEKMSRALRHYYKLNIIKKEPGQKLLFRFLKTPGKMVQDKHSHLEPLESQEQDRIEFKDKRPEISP
The following applies: protein: recombinant; tags: N-terminal GST; dsDNA, one strand shown. In short, it runs like this: as §1

Another experiment deals with T11, ELF5 (Homo sapiens, UniProt Q9UKW6-2 1-255).
T11 sequence: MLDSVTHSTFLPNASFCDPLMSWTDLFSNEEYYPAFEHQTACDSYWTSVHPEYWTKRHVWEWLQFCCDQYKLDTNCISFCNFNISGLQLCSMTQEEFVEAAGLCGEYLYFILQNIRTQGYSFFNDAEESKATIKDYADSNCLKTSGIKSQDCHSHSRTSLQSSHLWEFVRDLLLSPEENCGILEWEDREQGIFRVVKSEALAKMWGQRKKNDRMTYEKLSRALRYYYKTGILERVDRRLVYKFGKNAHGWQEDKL
The following applies: protein: recombinant; tags: N-terminal GST; dsDNA, one strand shown. In short, it runs like this:
as §1

The target in the next experiment is T12, ETV3 (Homo sapiens, UniProt P41162-2 1-143).
T12 sequence: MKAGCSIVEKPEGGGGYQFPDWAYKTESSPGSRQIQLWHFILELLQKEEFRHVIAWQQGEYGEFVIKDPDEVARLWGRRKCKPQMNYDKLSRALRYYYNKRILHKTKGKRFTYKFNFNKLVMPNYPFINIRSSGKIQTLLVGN
The following applies: protein: recombinant; tags: N-terminal GST; dsDNA, one strand shown. In short, it runs like this: as §1

A further experiment deals with ETV6 (Homo sapiens, UniProt P41212 1-452). Particulars: protein: recombinant; tags: N-terminal GST; dsDNA, one strand shown. A digest of the protocol: as §1
Chain of ETV6 (P41212 whole entry): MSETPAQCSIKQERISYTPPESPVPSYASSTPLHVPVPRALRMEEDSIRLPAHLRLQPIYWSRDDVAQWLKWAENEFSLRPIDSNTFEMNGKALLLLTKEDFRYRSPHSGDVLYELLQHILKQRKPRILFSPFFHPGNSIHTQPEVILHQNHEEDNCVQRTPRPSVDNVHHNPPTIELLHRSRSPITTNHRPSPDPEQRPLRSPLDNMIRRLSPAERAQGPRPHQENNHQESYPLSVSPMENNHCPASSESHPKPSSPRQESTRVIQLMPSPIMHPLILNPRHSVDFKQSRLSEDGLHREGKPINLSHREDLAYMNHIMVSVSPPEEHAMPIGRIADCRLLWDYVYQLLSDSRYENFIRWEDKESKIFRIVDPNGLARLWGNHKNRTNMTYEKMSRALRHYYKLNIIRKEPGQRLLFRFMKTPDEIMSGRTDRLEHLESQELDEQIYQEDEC

Chain of CRX (O43186 whole entry): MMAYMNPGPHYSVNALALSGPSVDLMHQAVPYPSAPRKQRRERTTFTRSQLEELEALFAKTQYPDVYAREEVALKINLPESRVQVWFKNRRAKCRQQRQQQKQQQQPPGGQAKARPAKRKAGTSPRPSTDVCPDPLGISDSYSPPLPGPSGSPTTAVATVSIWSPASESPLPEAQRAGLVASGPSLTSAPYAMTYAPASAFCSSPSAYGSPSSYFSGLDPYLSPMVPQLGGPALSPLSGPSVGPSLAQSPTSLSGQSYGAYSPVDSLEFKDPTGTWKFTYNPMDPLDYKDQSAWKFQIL
Chain of ETV1 (P50549 whole entry): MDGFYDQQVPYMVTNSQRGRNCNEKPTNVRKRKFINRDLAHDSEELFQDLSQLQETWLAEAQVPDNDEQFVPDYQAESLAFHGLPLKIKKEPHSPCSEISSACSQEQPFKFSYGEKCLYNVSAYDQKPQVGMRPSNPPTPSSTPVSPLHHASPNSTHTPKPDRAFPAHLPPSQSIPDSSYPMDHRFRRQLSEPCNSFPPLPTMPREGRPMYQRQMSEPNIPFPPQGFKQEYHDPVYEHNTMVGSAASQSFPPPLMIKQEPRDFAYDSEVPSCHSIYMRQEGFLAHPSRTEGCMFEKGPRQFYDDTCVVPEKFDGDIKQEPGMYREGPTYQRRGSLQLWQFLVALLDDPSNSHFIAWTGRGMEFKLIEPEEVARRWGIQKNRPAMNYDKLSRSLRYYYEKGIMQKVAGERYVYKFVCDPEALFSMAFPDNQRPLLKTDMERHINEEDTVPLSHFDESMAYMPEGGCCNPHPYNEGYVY

Consider CCGGAT, for which the binding signal with FEV is 7.2 fold enrichment (6-mer frequency, TF over GST control); with ETV5, 3.55 fold enrichment (6-mer frequency, TF over GST control); with HSF1 it was 1.63 fold enrichment (6-mer frequency, TF over GST control); in the experiment with SPIC, 2.66 fold enrichment (6-mer frequency, TF over GST control); with ELF4, 2.75 fold enrichment (6-mer frequency, TF over GST control); in the experiment with ELK4, 2.74 fold enrichment (6-mer frequency, TF over GST control). Moreover, the binding signal with ETV2 was 2.89 fold enrichment (6-mer frequency, TF over GST control); with ELF3 it was 3.19 fold enrichment (6-mer frequency, TF over GST control); in the experiment with CRX, 2.03 fold enrichment (6-mer frequency, TF over GST control); with ETV1, 3.5 fold enrichment (6-mer frequency, TF over GST control); with ERF, 2.87 fold enrichment (6-mer frequency, TF over GST control); in the experiment with ETV3L, 3.03 fold enrichment (6-mer frequency, TF over GST control). The binding signal in the experiment with ETS2 was 3.38 fold enrichment (6-mer frequency, TF over GST control); with SPDEF, 6.71 fold enrichment (6-mer frequency, TF over GST control); with ETV7 it was 2.7 fold enrichment (6-mer frequency, TF over GST control); with ELF5, 3.7 fold enrichment (6-mer frequency, TF over GST control); with ETV3, 3.64 fold enrichment (6-mer frequency, TF over GST control); with ETV6, 3.06 fold enrichment (6-mer frequency, TF over GST control).
